Here are results for nine compounds from PubChem BioAssay (Tox21).

Values joined by “and” are separate entries in the source; they are usually repeats but may differ in a detail not shown here. Identical values can stand only once. A number with no mark means an inactive call. Inconclusive results are not listed. Active and inactive are the calls of the source. Unless noted, the call rests on the fitted dose curve.

Assay [1] deals with Gonadotropin-releasing hormone receptor (Homo sapiens) (UniProt P30968). Nature of the assay: Human gonadotropin-releasing hormone receptor (GnRHR) small molecule agonists, calcium flux assay in GnRHR-HEK293 cells (AID 1920063). Further: nearly all actives have a fitted effect of over 35% in size. The procedure, abridged:
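HEK293 cells stably expressing human GnRHR were plated 18 h at 37 °C, loaded with calcium dye 1 h at 37 °C, then given compound in agonist mode; fluorescence (Ex/Em 480/540) read kinetically for 3 min at 1 s intervals.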

Assay [2] has as its target KiSS-1 receptor (Homo sapiens) (UniProt Q969F8). Kind of assay: Human kisspeptin (KISS1R) small molecule agonists, calcium flux assay in KISS1R-HEK293 cells (AID 1920064; active means well fitted activation curve with a large enough effect in the repeat runs). An outline of the steps:
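HEK293 cells stably expressing human KISS1R were plated 18 h at 37 °C, loaded with calcium dye for 1 h at 37 °C, then given compound by pin tool. Fluorescence (Ex/Em 480/540) was read kinetically for 3 min.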

Assay [3] can be described thus: G protein-coupled receptor (GPCR) small molecule agonists, calcium flux assay: HEK293 wild type cell line counter screen (AID 1920065). An outline of the steps:
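Cells were plated and cultured 18 h at 37 C/5% CO2, then loaded with calcium dye for 1 h at 37 C. Compounds in DMSO were pin-transferred in agonist mode, and fluorescence (Ex/Em 480/540) was read kinetically for 3 min at 1 s intervals.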

Assay [4] can be described thus: p53 small molecule agonists, cell-based qHTS assay with human liver microsomes: qHTS cell viability counter screen (AID 1963579). Further: nearly all actives have a fitted effect of over 45% in size. Further: potency means the concentration at half of the fitted maximal effect. An outline of the steps: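 p53RE-bla cells, 4,000/well, dosed 5 hours after plating, with human liver microsomes (0.5 mg/mL final) plus NADPH (0.5 mg/mL final), 16 hours at 37 C. Viability read as CellTiter-Glo luminescence after 30 min at room temperature.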

Assay [5] is described as follows: p53 small molecule agonists, cell-based qHTS assay with rat liver microsomes: qHTS cell viability counter screen (AID 1963580). Further: nearly all actives have a fitted effect of over 45% in size. Further: potency means the concentration at half of the fitted maximal effect. The procedure, abridged:
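Viability is assessed in parallel with the p53 reporter read: HCT-116 p53RE-bla cells receive compounds plus rat microsomes and NADPH (0.5 mg/mL final apiece), incubate 16 h at 37 C, and then CellTiter-Glo luminescence is recorded.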

Assay [6] is described as follows: p53 small molecule agonists, cell-based qHTS assay: qHTS cell viability counter screen (AID 1963581). Further: nearly all actives have a fitted effect of over 45% in size. Further: potency means the concentration at half of the fitted maximal effect. The procedure, abridged:
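p53RE-bla HCT-116 cells were exposed to compounds for 16 h at 37 C; after the beta-lactamase FRET read in the same wells, CellTiter-Glo was added and luminescence (intracellular ATP) read after 30 min at room temperature.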

The target of assay [7] is 5-hydroxytryptamine receptor 2A (Homo sapiens) (UniProt P28223). Nature of the assay: 5-hydroxytryptamine receptor 2A (HTR2A) small molecule antagonists, cell-based qHTS assay (AID 1963586). Further: nearly all actives have a fitted effect of over 45% in size. Further: potency means the concentration at half of the fitted maximal effect. An outline of the steps: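 Antagonist-mode intracellular calcium assay: DOI (4 nM) added after 5 min compound pre-incubation at room temperature to dye-loaded HTR2A-CHO cells. Fluorescence followed for 3 min, sampled every second.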
Sequence of 5-hydroxytryptamine receptor 2A (Homo sapiens) (P28223 whole entry, looked up): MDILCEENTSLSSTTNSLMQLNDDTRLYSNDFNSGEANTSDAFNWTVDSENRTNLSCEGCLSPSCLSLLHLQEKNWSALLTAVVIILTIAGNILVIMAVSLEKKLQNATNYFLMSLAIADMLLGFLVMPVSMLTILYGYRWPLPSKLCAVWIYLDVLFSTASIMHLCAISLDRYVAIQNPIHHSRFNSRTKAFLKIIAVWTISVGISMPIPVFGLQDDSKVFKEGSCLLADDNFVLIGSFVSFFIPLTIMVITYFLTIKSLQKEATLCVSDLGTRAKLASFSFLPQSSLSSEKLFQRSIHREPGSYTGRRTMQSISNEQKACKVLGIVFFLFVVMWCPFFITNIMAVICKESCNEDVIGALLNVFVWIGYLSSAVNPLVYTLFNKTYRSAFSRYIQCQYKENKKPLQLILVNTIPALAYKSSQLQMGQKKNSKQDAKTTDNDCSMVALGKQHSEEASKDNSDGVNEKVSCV

Assay [8] has the same target. Nature of the assay: 5-hydroxytryptamine receptor 2A (HTR2A) small molecule agonists, cell-based qHTS assay (AID 1963587). Further: nearly all actives have a fitted effect of over 30% in size. Further: potency means the concentration at half of the fitted maximal effect. The procedure, abridged: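 CHO cells stably expressing human HTR2A, plated 18 h, loaded with calcium dye 1 h at 37 C. Agonist mode: compounds added and intracellular calcium fluorescence recorded kinetically for 2 min at 1 sec intervals.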
In assay [9] the target is Muscarinic acetylcholine receptor M1 (Homo sapiens) (UniProt P11229). Nature of the assay: Cholinergic receptor muscarinic 1 (CHRM1) small molecule antagonists, cell-based qHTS assay (AID 1963588). Further: nearly all actives have a fitted effect of over 40% in size. Further: potency means the concentration at half of the fitted maximal effect. An outline of the steps:
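CHRM1-CHO calcium-flux assay, antagonist mode. Cells were seeded 18 h, dye-loaded 1 h at 37 C and given compound for 5 min at RT, then acetylcholine was added at 50nM. FDSS fluorescence was read 3 min; 15 concentrations, three runs.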

Assay [10] has the same target. Nature of the assay: Cholinergic receptor muscarinic 1 (CHRM1) small molecule agonists, cell-based qHTS assay (AID 1963589). Further: nearly all actives have a fitted effect of over 35% in size. An outline of the steps: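 CHO cells stably expressing human CHRM1, seeded 18 h at 37 C/5% CO2, dye-loaded 1 h at 37 C, then given compound in agonist mode; intracellular calcium fluorescence read kinetically at 1 s intervals. Fifteen concentrations, three independent runs.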

Assay [11] addresses D(2) dopamine receptor (Homo sapiens) (UniProt P14416). Kind of assay: Dopamine D2 receptor (DRD2) small molecule agonists, cell-based qHTS assay (AID 1963594). Further: nearly all actives have a fitted effect of over 35% in size. An outline of the steps: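 HEK293 cells stably expressing human DRD2, pre-treated with PDE inhibitor Ro20-1724 (0.1 mM final) and compound 10 min at room temperature, then stimulated with NKH477 (200nM […]) for 30 min. cAMP read by HTRF (665/620 nm).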

Assay [12] has the same target. Nature of the assay: Dopamine D2 receptor (DRD2) small molecule antagonists, cell-based qHTS assay (AID 1963595; active means well fitted inhibition curve with a large enough effect in the signal ratio in the repeat runs, with a control signal flat; the % refers to the signal ratio). The procedure, abridged:
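HTRF cAMP read-out at 665 and 620 nm emission (340 nm excitation). Antagonist mode: compounds were tested against 12 nM quinpirole in DRD2-HEK293 cells, with 200 nM NKH477 raising cAMP and 0.1 mM Ro20-1724 blocking its breakdown.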

A short description of assay [13]: cAMP Responsive Elements (CRE) small molecule agonists, cell-based qHTS assay (AID 1963590). An outline of the steps: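 CRE-bla HEK 293T cells in DMEM with 10% dialyzed FBS, NEAA, pyruvate and 25 mM HEPES were plated 18 h at 37 C/5% CO2, then exposed to compounds in DMSO for 3 h before LiveBLAzer B/G FRET substrate addition.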
Assay [14] is described as follows: cAMP Responsive Elements (CRE) small molecule antagonists, cell-based qHTS assay (AID 1963591; active means well fitted inhibition curve with a large enough effect in the signal ratio in the repeat runs, not every such curve was filed as active; the % refers to the signal ratio). The procedure, abridged:
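CRE-bla HEK293T cells were plated 18 h at 37 °C/5% CO2, pinned with compound in DMSO, then stimulated with NKH477 at 0.25 uM final for 3 h. LiveBLAzer B/G FRET substrate was added and plates incubated 2 h at room temperature.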

Assay [15] addresses Beta-2 adrenergic receptor (Homo sapiens) (UniProt P07550). Nature of the assay: Adrenergic beta2 receptor (ADRB2) small molecule antagonists, cell-based qHTS assay (AID 1963592). Further: nearly all actives have a fitted effect of over 50% in size. Further: potency means the concentration at half of the fitted maximal effect. An outline of the steps:
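Cells (CHO, stable ADRB2 overexpression) incubated 18-20hr at 37C; compounds added from DMSO; agonist mix (1nM isoproterenol, 100uM IBMX, 25uM Ro-20-1724) added; 0.5hr RT; d2-cAMP and anti-cAMP-cryptate added; 1hr RT; 665/615 nm read.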

Assay [16] in a line: p53 small molecule agonists, cell-based qHTS assay (AID 1963582; active means well fitted activation curve with a large enough effect in the signal ratio in the repeat runs, not every such curve was filed as active; the % refers to the signal ratio). An outline of the steps: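 p53RE-bla beta-lactamase reporter cells rested 5 h at 37 C/5% CO2, then received compounds in DMSO by pin transfer and were incubated 16 h at 37 C. LiveBLAzer B/G FRET substrate was loaded for 2 h at room temperature before fluorescence reading.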
Assay [17] is described as follows: p53 small molecule agonists, cell-based qHTS assay with human liver microsomes (AID 1963577). An outline of the steps:
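p53RE-bla cells, 4,000/well, compound added after 5 h, with human liver microsomes 0.5 mg/mL and NADPH 0.5 mg/mL final; 16 h at 37 C, then LiveBLAzer 2 h RT, fluorescence.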

Assay [18] has as its target Beta-2 adrenergic receptor (Homo sapiens) (UniProt P07550). Nature of the assay: Adrenergic beta2 receptor (ADRB2) small molecule agonists, cell-based qHTS assay (AID 1963593).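 Further: CHO cells stably overexpressing human ADRB2.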 An outline of the steps:
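CHO cells stably over-expressing ADRB2 were plated overnight at 37C, then dosed with compounds plus a stimulation mix containing 100uM IBMX and 25uM Ro-20-1724 for 0.5hr at room temperature. cAMP was measured by HTRF competition, 1hr.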

A short description of assay [19]: p53 small molecule agonists, cell-based qHTS assay with rat liver microsomes (AID 1963578). The procedure, abridged: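 p53RE-bla cells, 4,000/well, pre-incubated 5 h, then given compounds plus rat liver microsomes (0.5 mg/mL final) and NADPH (0.5 mg/mL final). Incubation 16 h at 37 C; beta-lactamase reporter read by LiveBLAzer fluorescence after 2 h at room temperature.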

Sequence of Muscarinic acetylcholine receptor M1 (Homo sapiens) (P11229 whole entry, looked up): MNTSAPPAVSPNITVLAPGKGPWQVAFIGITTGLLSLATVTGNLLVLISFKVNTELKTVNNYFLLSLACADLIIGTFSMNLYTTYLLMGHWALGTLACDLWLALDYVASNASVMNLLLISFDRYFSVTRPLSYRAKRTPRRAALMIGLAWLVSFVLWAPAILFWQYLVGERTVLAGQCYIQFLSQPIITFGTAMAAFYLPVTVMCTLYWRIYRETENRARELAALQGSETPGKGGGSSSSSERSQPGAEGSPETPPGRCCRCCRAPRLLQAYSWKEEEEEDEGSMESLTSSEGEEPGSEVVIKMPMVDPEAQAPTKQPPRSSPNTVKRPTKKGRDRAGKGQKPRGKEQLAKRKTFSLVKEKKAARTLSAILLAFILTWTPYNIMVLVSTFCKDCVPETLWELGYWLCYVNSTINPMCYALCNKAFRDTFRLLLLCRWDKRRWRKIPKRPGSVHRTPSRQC
Sequence of Beta-2 adrenergic receptor (Homo sapiens) (P07550 whole entry, looked up): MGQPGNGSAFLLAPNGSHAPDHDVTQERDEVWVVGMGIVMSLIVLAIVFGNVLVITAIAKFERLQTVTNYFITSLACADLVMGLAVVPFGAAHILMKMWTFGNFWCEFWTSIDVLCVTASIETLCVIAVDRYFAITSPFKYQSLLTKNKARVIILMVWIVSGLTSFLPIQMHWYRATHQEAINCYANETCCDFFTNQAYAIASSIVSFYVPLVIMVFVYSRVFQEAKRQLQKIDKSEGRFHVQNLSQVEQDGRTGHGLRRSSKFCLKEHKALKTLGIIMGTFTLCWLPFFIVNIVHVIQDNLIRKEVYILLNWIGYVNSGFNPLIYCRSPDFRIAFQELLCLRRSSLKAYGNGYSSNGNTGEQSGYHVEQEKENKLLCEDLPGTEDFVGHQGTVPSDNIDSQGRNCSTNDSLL
Sequence of Gonadotropin-releasing hormone receptor (Homo sapiens) (P30968 whole entry, looked up): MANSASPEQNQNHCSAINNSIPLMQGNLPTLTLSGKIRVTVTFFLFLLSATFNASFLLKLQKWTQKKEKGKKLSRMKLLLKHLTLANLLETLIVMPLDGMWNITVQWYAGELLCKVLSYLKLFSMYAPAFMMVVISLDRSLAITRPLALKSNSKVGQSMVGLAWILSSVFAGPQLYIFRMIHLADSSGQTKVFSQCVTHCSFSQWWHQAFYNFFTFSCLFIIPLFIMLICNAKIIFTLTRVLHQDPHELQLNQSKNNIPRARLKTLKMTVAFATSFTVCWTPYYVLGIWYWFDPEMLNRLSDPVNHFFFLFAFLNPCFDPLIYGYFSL
Sequence of KiSS-1 receptor (Homo sapiens) (Q969F8 whole entry, looked up): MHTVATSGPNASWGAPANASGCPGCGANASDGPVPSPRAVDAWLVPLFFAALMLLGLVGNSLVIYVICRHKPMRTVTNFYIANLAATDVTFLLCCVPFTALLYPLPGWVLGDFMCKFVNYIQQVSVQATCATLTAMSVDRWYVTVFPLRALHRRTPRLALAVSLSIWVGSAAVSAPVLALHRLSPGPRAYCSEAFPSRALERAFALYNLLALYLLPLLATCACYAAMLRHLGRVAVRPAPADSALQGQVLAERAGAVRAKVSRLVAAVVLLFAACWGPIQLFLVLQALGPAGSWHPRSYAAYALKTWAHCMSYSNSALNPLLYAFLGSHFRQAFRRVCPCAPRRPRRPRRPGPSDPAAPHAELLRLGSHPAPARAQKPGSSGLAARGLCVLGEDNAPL
Sequence of D(2) dopamine receptor (Homo sapiens) (P14416 whole entry, looked up): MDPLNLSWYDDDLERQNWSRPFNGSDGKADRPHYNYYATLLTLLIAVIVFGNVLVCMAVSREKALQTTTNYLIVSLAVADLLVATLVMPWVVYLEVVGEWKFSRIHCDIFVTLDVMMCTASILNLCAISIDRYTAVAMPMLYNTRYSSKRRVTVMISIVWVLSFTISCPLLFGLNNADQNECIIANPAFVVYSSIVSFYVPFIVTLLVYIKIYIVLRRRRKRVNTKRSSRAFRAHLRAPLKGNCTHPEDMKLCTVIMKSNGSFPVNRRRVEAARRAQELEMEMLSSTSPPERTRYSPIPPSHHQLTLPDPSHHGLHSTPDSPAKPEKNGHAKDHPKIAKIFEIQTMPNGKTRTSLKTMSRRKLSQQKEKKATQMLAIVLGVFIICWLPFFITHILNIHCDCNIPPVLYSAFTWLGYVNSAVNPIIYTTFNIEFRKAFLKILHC

Turning to `Cc1c(Cl)c(=O)oc2cc(O)ccc12`, the Potency result in assay [1], in [2], in assay [3], in [4], in [5] and in [6] was “inactive” throughout. Moreover, the Potency entry in assay [7], in assay [8], in [9], in assay [10], in assay [11] and in [12] was “inactive” each time.
With `Nc1cc(N)cc(C(=O)O)c1`, the Potency entry in [1], in assay [2], in assay [3], in assay [4], in [5] and in assay [6] was “inactive” each time. For the same compound, the Potency result in [7], in [8], in assay [9], in assay [10], in [13] and in assay [14] was “inactive” throughout. Moreover, the Potency result in assay [15] and in assay [11] was “inactive” each time.
For the compound `CCCC(CC)CCCCCCCN` (stereo not drawn), the Potency result in assay [1], in assay [2], in assay [3], in assay [4], in assay [5] and in assay [6] was “inactive” throughout. Further, the Potency result in assay [16], in [10], in [13], in assay [14], in [15] and in assay [11] was “inactive” throughout. In addition, the Potency entry in [12] was “inactive”. Further, the Potency in [7] is 24.2 µM (active); in [8], 44.7 µM (active); in assay [9], 4.84 µM (active).
Turning to `O=[N+]([O-])c1cccc(C(F)(F)F)c1`, the Potency entry in [1], in assay [2], in assay [3], in [17], in assay [5] and in assay [6] was “inactive” in each case. Moreover, the Potency entry in assay [16], in assay [7], in [8], in assay [9], in [10] and in assay [13] was “inactive” each time. For the same compound, the Potency entry in assay [14], in assay [15], in assay [11] and in assay [12] was “inactive” in each case.
Take `C[C@H]1O[C@@H](O[C@H]2[C@@H](O)C[C@H](O[C@H]3[C@@H](O)C[C@H](O[C@H]4CC[C@@]5(C)[C@H](CC[C@@H]6[C@@H]5C[C@@H](O)[C@]5(C)[C@@H](C7=CC(=O)OC7)CC[C@]65O)C4)O[C@@H]3C)O[C@@H]2C)C[C@H](O)[C@@H]1O`: the Potency entry in assay [1], in assay [2], in assay [3], in assay [18], in assay [11] and in assay [12] was “inactive” throughout. Besides, the Potency in assay [4] is 0.0903 µM (active); in assay [5] it was 205 nM (active) and 90.3 nM (active); in assay [6], 102 nM (active) and 90.3 nM (active).
As for `O=C(OCC(O)CO)c1ccccc1Nc1ccnc2cc(Cl)ccc12` (stereo not drawn), the Potency result in assay [1], in assay [2], in assay [3], in [4], in [5] and in [6] was “inactive” each time. Also, the Potency result in assay [7], in assay [8], in assay [10], in assay [15], in [18] and in assay [11] was “inactive” in each case. For the same compound, in assay [12], the Potency entry is “inactive”.
With `c1ccc(C(O[C@@H]2CCCN(CCc3ccc4c(c3)OCO4)C2)c2ccccc2)cc1`, the Potency entry in assay [1], in assay [2], in [3], in assay [19], in assay [4] and in assay [5] was “inactive” each time. Also, the Potency entry in assay [10], in [11] and in assay [12] was “inactive” in each case. Besides, the Potency was 0.119 µM (active) in assay [9] and 48.6 µM (active) in assay [15].
On to `CC(C)CCCCCCOC(=O)C1CCCCC1C(=O)OCCCCCCC(C)C` (stereo not drawn), for which the Potency entry in [1], in assay [2], in assay [3], in [4], in assay [5] and in [6] was “inactive” throughout. The Potency result in assay [7], in assay [8], in assay [9], in [13], in assay [14] and in assay [15] was “inactive” each time. Moreover, the Potency result in assay [11] and in assay [12] was “inactive” each time.
On to `C#C[C@]1(O)CC[C@H]2[C@@H]3[C@H](C)CC4=C(CCC(=O)C4)[C@H]3CC[C@@]21C`, for which the Potency entry in [1], in [2], in assay [3], in assay [19], in assay [4] and in [5] was “inactive” throughout. Moreover, the Potency result in assay [16] and in [12] was “inactive” each time.
